In the library only some 2.3% were active in any assay of this set; here they are far more common.
M1 PAM parental = nonselective activator or artifact in parental CHO-K1 calcium assay; ATP EC20, Fluo-8 calcium fluorescence; 0% at ATP EC20, 100% at ATP max; activation, % at 3 µM; 360,000 compounds, 0.02% hits; AID 602247;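 active means activation above the run cutoff, the mean activation of all test compounds plus 3 SD, cut at about 40% in these data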;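 further: peak over basal fluorescence ratio in a 140 s read after ATP addition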
CHRM1 agonist = agonists of human M1 muscarinic receptor. CHO-K1 hM1, Fluo-8 calcium fluorescence, agonist mode; 0% DMSO, 100% acetylcholine EC100. activation, % at 3 µM. 360,000 compounds, 0.33% hits;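 active means activation above the run's mean compound activation plus 3 SD, cut at about 16% in these data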;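 further: peak over basal fluorescence ratio within a 140 s kinetic read after compound addition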
Target sequence (P11229 whole entry, looked up): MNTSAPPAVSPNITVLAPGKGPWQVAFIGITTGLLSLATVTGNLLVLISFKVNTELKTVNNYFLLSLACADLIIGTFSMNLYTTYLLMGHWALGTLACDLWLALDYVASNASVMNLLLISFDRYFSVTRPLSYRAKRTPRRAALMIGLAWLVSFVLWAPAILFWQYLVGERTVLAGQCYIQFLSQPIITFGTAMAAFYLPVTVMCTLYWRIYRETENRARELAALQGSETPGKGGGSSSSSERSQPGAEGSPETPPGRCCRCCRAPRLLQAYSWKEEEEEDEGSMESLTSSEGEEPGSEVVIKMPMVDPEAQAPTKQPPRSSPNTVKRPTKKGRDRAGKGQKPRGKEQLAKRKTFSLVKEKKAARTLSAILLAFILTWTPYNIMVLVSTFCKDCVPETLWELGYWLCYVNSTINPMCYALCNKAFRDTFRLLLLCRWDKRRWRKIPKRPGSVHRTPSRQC
CHO-K1 Ca ag = counter-screen for M1 agonists: effect in parental CHO-K1 cells; 360,000 compounds, 0.48% hits; Fluo-8 calcium fluorescence; scaled to maximal ATP response, vehicle zero; activation, % at 3 µM; in the data active means activation above about 15%;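 further: untransfected CHO-K1 host cells lacking M1 receptor as counterscreen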
CHRM1 PAM = potentiates human M1 receptor response to acetylcholine; CHO-K1 hM1, Fluo-8 calcium fluorescence, ACh EC20; 0% = ACh EC20, 100% = maximal ACh; activation, % at 3 µM; 360,000 compounds, 0.088% hits; in the data active means activation above about 19%, passing the limit was not always enough
CHO-K1 Ca antag = M1 antagonist counterscreen hit in parental CHO-K1 cells. ATP-induced calcium, Fluo-8 fluorescence. 360,000 compounds, 0.6% hits. inhibition, % at 3 µM;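 active means inhibition above a per-plate cutoff, the plate's mean sample inhibition plus 3 SD, cut at about 24% in these data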;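 further: 0% = DMSO plus EC80 ATP and 100% = DMSO alone without ATP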
CHRM1 antagonist = human CHRM1 antagonism | P11229 | CHO-K1 hM1, Fluo-8 calcium fluorescence, ACh EC80 antagonist | inhibition, % at 3 µM | 360,000 compounds, 1.3% hits;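 active means percent inhibition above its own plate's cutoff, namely the mean of that plate's compound wells plus 3 SD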;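 further: peak over basal fluorescence ratio during 140 s after agonist addition; 0% = ACh EC80 plus DMSO and 100% = DMSO alone without agonist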
* = called active by the depositor.

`COc1ccc(NS(=O)(=O)c2cccc(C(=O)NCc3ccccc3CN3CCOCC3)c2)cc1` gave M1 PAM parental 10, CHRM1 agonist 23*, CHO-K1 Ca ag 8, CHRM1 PAM -6, CHO-K1 Ca antag -17 and CHRM1 antagonist 6.
Screening COc1ccc(NC(=S)NC(=O)c2cncc(Br)c2)c(OC)c1 returned M1 PAM parental 5, CHRM1 agonist -3, CHO-K1 Ca ag 0, CHRM1 PAM 8, CHO-K1 Ca antag -4 and CHRM1 antagonist -9.
`C/C=C/COC(=O)C1=C(C)NC(=O)NC1c1ccc2c(c1)OCO2` (stereo not given) gave M1 PAM parental -6, CHRM1 agonist -4, CHO-K1 Ca ag 1, CHRM1 PAM 1, CHO-K1 Ca antag 25* and CHRM1 antagonist 4.
CCN(CC)CCNC(=O)c1ccc(NC(=O)c2ccccc2-c2ccc(C(F)(F)F)cc2)cc1 was read as M1 PAM parental 10, CHRM1 agonist -11, CHO-K1 Ca ag 4, CHRM1 PAM -31, CHO-K1 Ca antag -7 and CHRM1 antagonist 101*.
O=C(NCC1CCCO1)c1ccccc1OCc1ccc(Cl)cc1 (stereo not given) was read as M1 PAM parental -2, CHRM1 agonist -2, CHO-K1 Ca ag 3, CHRM1 PAM -5, CHO-K1 Ca antag -4 and CHRM1 antagonist 8.
`O=C(NCCCN1CCCC1=O)c1cccc(S(=O)(=O)N2CCN(c3ccc(F)cc3)CC2)c1` gave M1 PAM parental 3, CHRM1 agonist -2, CHO-K1 Ca ag 2, CHRM1 PAM 5, CHO-K1 Ca antag -4 and CHRM1 antagonist -8.
For Cc1cc(OCC(=O)Nc2ccncc2)cc(C)c1Cl the results were M1 PAM parental -8, CHRM1 agonist 2, CHO-K1 Ca ag 10, CHRM1 PAM -13, CHO-K1 Ca antag 16 and CHRM1 antagonist 30*.
For CCOC(=O)N1CCN(C(=O)CN(C)S(=O)(=O)c2ccc(Cl)cc2)CC1 the results were M1 PAM parental -9, CHRM1 agonist -2, CHO-K1 Ca ag 1, CHRM1 PAM -1, CHO-K1 Ca antag -7 and CHRM1 antagonist 2.
Screening COc1ccccc1NS(=O)(=O)c1cccc(C(=O)NCC(c2ccccc2OC)N2CCCC2)c1 (stereo not given) returned M1 PAM parental -5, CHRM1 agonist -7, CHO-K1 Ca ag 1, CHRM1 PAM -20, CHO-K1 Ca antag -13 and CHRM1 antagonist 42*.
`NC1(C(=O)O)CCCCC1c1ccccc1` (stereo not given) gave M1 PAM parental 8, CHRM1 agonist 0, CHO-K1 Ca ag 1, CHRM1 PAM 16, CHO-K1 Ca antag -6 and CHRM1 antagonist -15.
Oc1cc(O)cc(/C=C/c2ccc(O)c(O)c2)c1 was read as M1 PAM parental -9, CHRM1 agonist 27*, CHO-K1 Ca ag 0, CHRM1 PAM -6, CHO-K1 Ca antag 1 and CHRM1 antagonist -19.
For CN(C)/C=C1\C(=O)Oc2ccccc2C1=O the results were M1 PAM parental -4, CHRM1 agonist 3, CHO-K1 Ca ag 0, CHRM1 PAM 17, CHO-K1 Ca antag 24 and CHRM1 antagonist -12.
`CCN1C(=O)/C(=C/c2ccc(N3CCCC3)cc2)NC1=S` gave M1 PAM parental -5, CHRM1 agonist 57*, CHO-K1 Ca ag 57*, CHRM1 PAM -25, CHO-K1 Ca antag 49* and CHRM1 antagonist 56*.
Screening CN(CC(=O)Nc1ccc(Cl)c(C(F)(F)F)c1)CC(=O)NC1CCCCC1 returned M1 PAM parental 0, CHRM1 agonist 6, CHO-K1 Ca ag 12, CHRM1 PAM -6, CHO-K1 Ca antag 2 and CHRM1 antagonist 26*.
`CC(=O)c1ccc(OCCCC(=O)OCC(=O)N2CCN(S(=O)(=O)c3ccc(C)cc3C)CC2)cc1` gave M1 PAM parental -3, CHRM1 agonist 3, CHO-K1 Ca ag 18*, CHRM1 PAM -9, CHO-K1 Ca antag 14 and CHRM1 antagonist 29*.
`O=[N+]([O-])c1ccc(N2CCN(Cc3ccccc3)CC2)c2c1no[n+]2[O-]` gave M1 PAM parental 7, CHRM1 agonist 1, CHO-K1 Ca ag 19*, CHRM1 PAM -25, CHO-K1 Ca antag 10 and CHRM1 antagonist 35*.
For O=c1oc2ccccc2c(Nc2ccccc2O)c1[N+](=O)[O-] the results were M1 PAM parental 6, CHRM1 agonist -7, CHO-K1 Ca ag 0, CHRM1 PAM 4, CHO-K1 Ca antag 3 and CHRM1 antagonist -9.
`CC(=O)c1c(C)[nH]c(C(=O)Nc2ccc(Cl)cc2)c1C` gave M1 PAM parental 4, CHRM1 agonist 6, CHO-K1 Ca ag 16*, CHRM1 PAM -6, CHO-K1 Ca antag -1 and CHRM1 antagonist 3.
Screening NNC(=O)c1nnn(-c2nonc2N)c1-c1cccs1 returned M1 PAM parental 9, CHRM1 agonist 2, CHO-K1 Ca ag 1, CHRM1 PAM 22*, CHO-K1 Ca antag -20 and CHRM1 antagonist -29.
O=S(=O)(CC(O)(c1ccccc1)c1ccccc1)CC(O)(c1ccccc1)c1ccccc1 was read as M1 PAM parental 5, CHRM1 agonist -4, CHO-K1 Ca ag 1, CHRM1 PAM 6, CHO-K1 Ca antag -11 and CHRM1 antagonist -15.
COc1ccccc1OCC(=O)Nc1cc(Cl)ccc1N1CCCCC1 was read as M1 PAM parental -21, CHRM1 agonist -8, CHO-K1 Ca ag 0, CHRM1 PAM -4, CHO-K1 Ca antag 1 and CHRM1 antagonist -2.
CC(=O)Oc1ccc2c(c1)Oc1cc(OC(C)=O)ccc1C21OC(=O)c2ccccc21 was read as M1 PAM parental -12, CHRM1 agonist 974*, CHO-K1 Ca ag 824*, CHRM1 PAM -29, CHO-K1 Ca antag 101* and CHRM1 antagonist 102*.
For OC(CN1CCN(C(c2ccccc2)c2ccccc2)CC1)c1ccc(Br)cc1 (stereo not given) the results were M1 PAM parental 0, CHRM1 agonist -10, CHO-K1 Ca ag 0, CHRM1 PAM -22, CHO-K1 Ca antag -5 and CHRM1 antagonist 38*.
`CCCN(C(=O)c1cn(-c2ccccc2)nc1-c1ccc(OC)cc1)C1CCS(=O)(=O)C1` (stereo not given) gave M1 PAM parental 8, CHRM1 agonist -3, CHO-K1 Ca ag 1, CHRM1 PAM 19, CHO-K1 Ca antag -5 and CHRM1 antagonist -21.
`CCN(Cc1ccccc1)Cc1ccc(OCc2ccccc2)cc1` gave M1 PAM parental -4, CHRM1 agonist -9, CHO-K1 Ca ag 0, CHRM1 PAM -24, CHO-K1 Ca antag 13 and CHRM1 antagonist 35*.
`CN(C(=O)c1cccc(NC(=O)Cc2cccc(NC(=O)C3CCN(C(=O)C4CCCCC4)CC3)c2)c1)C1CCC1` gave M1 PAM parental 24, CHRM1 agonist -7, CHO-K1 Ca ag 0, CHRM1 PAM 13, CHO-K1 Ca antag -17 and CHRM1 antagonist -16.
